Screens (PubChem)
The full list was thinned out, with hits kept by preference.
RBX1-CUL1 inh: inhibitors of human ROC1-CUL1 ubiquitin ligase activity; AID 1347404, 2020; actives 0.6% (n = 140,000); in vitro K48 di-Ub FRET, acceptor:donor ratio, 45 min; inhibition, % at 10 µM; in the data active = inhibition above about 25%
Of the large screens only hits and unclear results are named; the others gave an inactive call.

CC(C)c1cc(/C=C2\OC(=O)c3ccccc32)cc(C(C)C)c1O	none
O=C(N/N=C/c1ccccc1[N+](=O)[O-])c1cc2c(ccc3ccccc32)o1	none
CSc1nnc(NC(=O)c2ccc(C)cc2)s1	none
O=C(O)c1cc(Nc2c([N+](=O)[O-])cc3c4c(cccc24)C(=O)OC3=O)ccc1O	RBX1-CUL1 inh 27
CC(C)(C)c1cc(=O)n(-c2ccccc2)[nH]1	RBX1-CUL1 inh 73
CCOc1ccc(S(=O)(=O)Nc2cc3c(C(=O)OC)c(COC)oc3c3ccccc23)cc1	none
C1=C(c2ccccc2)N2C(=NN=C(c3ccccc3)C2c2ccccc2)S1 (configuration not stated)	RBX1-CUL1 inh 40.9
COc1ccccc1NC(=O)CCN1C(=O)C2C3C=CC(C3)C2C1=O (configuration not stated)	none
Cc1cc(NC(=O)c2cccnc2)no1	none
Cn1c2c(c3ccccc31)C(=O)CCC2	none
Cc1ccc(N2C(=O)/C(=C/c3cn(CC(=O)O)c4ccccc34)C(=O)NC2=S)c(C)c1	RBX1-CUL1 inh 54
CCOc1ccc(S(=O)(=O)Nc2ccc(S(=O)(=O)Nc3cccc4ccccc34)cc2)cc1	none
CCCN(CCC)c1ccc(/C=C2/N=C(c3ccccc3)OC2=O)cc1	RBX1-CUL1 inh 41.9
Cc1ccc(N2NC(=O)/C(=C/c3ccc(N(C)CCC(C)C)cc3)C2=O)cc1C	none
Cc1cc(N=C2NC(=O)/C(=C\c3ccc(Br)o3)S2)ccc1Cl	none
Clc1ccccc1-c1nnc2sc(/C=C/c3ccco3)nn12	RBX1-CUL1 inh 96.4
O=C(Oc1cc(=O)n(-c2ccccc2)c2c1CCCC2)c1ccccc1	none
CNS(=O)(=O)c1ccccc1Br	none
C=CCN1C(=O)NC(=O)/C(=C\c2ccc(-c3cc(Cl)ccc3Cl)o2)C1=O	RBX1-CUL1 inh 97.5
O=C1c2ccccc2C(=O)N1CN1CCCCCC1	none
O=C(OCCOc1ccccc1)c1ccc(-c2ccccc2)cc1	none
O=C(N/N=C/c1cc2c(cc1[N+](=O)[O-])OCO2)c1ccccc1[N+](=O)[O-]	none
CCCCCCCCCCCC[n+]1ccc(/C=C/c2ccc(N(C)C)cc2)cc1	RBX1-CUL1 inh 61.8
O=C1Nc2c(cc([N+](=O)[O-])cc2[N+](=O)[O-])C(=O)C1(Cl)Cl	none
COCCN1CCN(C(=O)CC2(c3ccccc3C)CC(=O)N(Cc3ccncc3)C2=O)CC1 (configuration not stated)	none
N#CC1C(=N)Oc2n[nH]c(-c3ccccc3)c2C1c1ccccc1Cl (configuration not stated)	none
CC(C)(C)c1ccc(C(=O)Oc2cccc(/C=C3\C(=N)N4N=C(c5ccco5)SC4=NC3=O)c2)cc1	RBX1-CUL1 inh 96
O=C1NN(c2ccc(I)cc2)C(=O)/C1=C\c1ccc(O)c(O)c1	RBX1-CUL1 inh 106
COc1ccc(/C=C2\C(=O)NN(c3cccc(Cl)c3)C2=O)cc1OC	none
COc1ccc(C=C2C(=O)c3ccccc3C2=O)cc1O	none
Cc1ccc(OCc2ccc(C(=O)OCc3ccc(Cl)cc3Cl)cc2)cc1	none
O=C(NC(=O)C(F)(F)F)Nc1ccc(I)cc1	none
COc1cc(/C=C2\C(=O)NN(c3ccccc3)C2=O)cc(Cl)c1OCc1ccccc1C	none
COc1ccc2c(c1)CCc1sc(NC(=O)c3ccc(Cl)cc3)nc1-2	none
O=C1/C(=C/c2ccco2)SC(=S)N1c1cccc(Br)c1	none
CCCN1C(=O)/C(=C\c2ccc(-c3cc(C(=O)O)ccc3C)o2)C(=O)N(c2ccccc2)C1=S	RBX1-CUL1 inh 45
CCOC(=O)c1c(NC(=O)c2cccs2)sc(C)c1-c1ccc(OC)cc1	none
Cc1ccc(C)c(C(=O)COC(=O)c2ccc(Cl)cc2)c1	none
Cc1cc(Br)ccc1NC(=O)c1sc2ncccc2c1N	none
O=C1N(C2CCCC2)C[C@@H]2C[C@@H](c3cccc(OCCO)c3)N3CCC[C@@]123	none
CCN(CC)c1ccc(/C=C2\C(=O)N(c3nnc(C)c(=O)[nH]3)N=C2C)cc1	RBX1-CUL1 inh 57
Cc1cc(=O)n2[nH]c(NCc3ccccc3C)nc2n1	none
COc1cc(Cl)c(C)cc1NC(=O)CSc1ncc(S(=O)(=O)c2ccc(C(C)(C)C)cc2)c(=O)[nH]1	RBX1-CUL1 inh 53
Cc1cc(C(=O)O)ccc1-c1ccc(/C=C2\SC(=O)N(CC(=O)N3CCCC3)C2=O)o1	none
COC(=O)[C@@H](NC1CCN(c2ccc(C(=O)NC3CCCC3)cc2)CC1)c1ccccc1	none
O=S(=O)(O)SCCN1CCc2ccccc21	RBX1-CUL1 inh 28.0
c1cnc(N2CCN(CCCOC3c4ccccc4CCc4ccccc43)CC2)nc1	none
OCc1cccc(N=Cc2cccc(Cl)c2Cl)c1	none
Nc1c(C(=O)c2ccccc2)sc2nc(-c3ccccc3)ccc12	none
OCCN1CCC(=C2c3ccccc3CSc3ccc(Cl)cc32)CC1	none
O=C(Nc1nccs1)c1cccc2c1-c1ccc(I)cc1C2	none
COc1ccccc1-c1nnc2sc(/C=C/c3ccco3)nn12	none
O=C(CN1CCN(C2CCCCC2)C(=O)C1=O)Nc1ccc(Cl)cc1	none
CN(C)C(=S)NC(=O)c1cccs1	none
CCn1ncc(/C=C/C(=O)c2ccccc2)c1C	none
CC1=NN(c2ccc(S(N)(=O)=O)cc2)C(=O)C1=Nc1ccc(N(C)C)cc1	RBX1-CUL1 inh 64
CC1=C([N+](=O)[O-])CS(=O)(=O)/C1=C\c1ccco1	none
CCOC(=O)C(NC(C)=O)(C(=O)OCC)C1c2ccccc2CCc2ccccc21	none
Cc1nnc(-c2cccc(NC(=O)C3CCN(C(=O)C4CCCCO4)CC3)c2)s1 (configuration not stated)	none
Cc1c(C(=O)O)cccc1-n1c(C)cc(/C=N/Nc2ccc([N+](=O)[O-])cn2)c1C	RBX1-CUL1 inh 82
OC1CCCN(c2nc3nonc3nc2N2CCSCC2)C1 (configuration not stated)	none
Nc1cccc2c1C(=O)N(c1cccc(F)c1)C2=O	none
COc1ccccc1-c1ncc(CNc2cc(CN)ncn2)s1	none
COc1ccc(C(=O)N(CCc2ccccc2)CC2CCCN(C)C2)cc1OC (configuration not stated)	none
Cc1ccc(-n2nnc(C(=O)Nc3ccccc3F)c2C)cc1C	none
CCN=C1CC=CC=C(C(=O)/C=C/c2ccccc2C)C1=O	RBX1-CUL1 inh 73.0
COc1cc(S(=O)(=O)N2CCN(c3cccc(Cl)c3)CC2)ccc1Cl	none
O=C(/C=C/c1ccc(F)cc1)Nc1nc2n(n1)C(c1ccc(Cl)cc1)CC(c1ccccc1)=N2 (configuration not stated)	none
N#CC1C(=N)Oc2c(ccc3ccccc23)C1c1cc(Br)ccc1F (configuration not stated)	none
CSCCc1n[nH]c2c1CN(c1cc(N(C)C)ncn1)CC2	none
O=c1cc(N2CCCCC2)cnn1CC(O)C(F)(F)F (configuration not stated)	none
CN(CCc1ccccc1)c1cnn(CCCN2CCOCC2)c(=O)c1	none
CC(C)C(=O)Nc1nnc(Cc2cccs2)s1	none
CCc1ccc(NC(=O)CN2CCN(C3CCCCC3)C(=O)C2=O)cc1	none
Cc1ccc(-c2cn3c(n2)sc2cc(C(=O)NCCCN4CCCCCC4)ccc23)cc1	RBX1-CUL1 inh 39
CCCC(C)c1n[nH]c2c1CN(c1cc(-n3cc(C)cn3)ncn1)CC2 (configuration not stated)	none
CCN=C1CC=CC=C(C(=O)/C=C/c2ccccc2OCC)C1=O	none
COc1cc(CNCCN2CCNC2=O)ccc1OCC(O)CN1CCSCC1 (configuration not stated)	none
